Measurements: PubChem BioAssay
The source made the active and inactive calls. Rule as the data show it: active = fold change permeability below about 0.7 or above about 1.3; inactive = in between. Positions of bridges follow the written chain, without caps; N, C: chain ends. Non-standard residues stand in square brackets, D forms with d. Residues, ends and D or L forms follow the SMILES beside them. hArg = N=C(N)NCCCC[CH](N)C(=O)O; Mpa = O=C(O)CCS

Assay: compounds altering in vitro BBB leakiness – cell-based, FITC-avidin fluorescence, HTS, primary screen (AID 1963498); also: test concentration not given here
Conditions: brain endothelial barrier, actives lie on both sides

Row | Structure (SMILES) | fold change permeability
1 | NC(=O)C1CSSCCC(=O)NC(CCCCN=C(N)N)C(=O)NCC(=O)NC(CC(=O)O)C(=O)NC(Cc2c[nH]c3ccccc23)C(=O)N2CCCC2C(=O)N1 (centres undefined) ([Mpa][hArg]GDWPC-NH2; disulfide 1-7; configuration not given here) | 0.9 (inactive)
2 | c1ccc(C2CN3CCSC3=N2)cc1 (centres undefined) | 1 (inactive)
3 | Nc1nc2c(cnn2CCc2ccccc2)c2nc(-c3ccco3)nn12 | 0.7 (active)
4 | O=C(O)[C@H](CC(=O)N1C[C@H]2CCCC[C@H]2C1)Cc1ccccc1 | 1.2 (inactive)
5 | CO[C@H]1O[C@@H]2O[C@@]3(C)CC[C@H]4[C@H](C)CC[C@@H]([C@H]1C)[C@@]24OO3 | 0.8 (inactive)
6 | CCN(CC)CCOc1ccc(/C(=C(/Cl)c2ccccc2)c2ccccc2)cc1 | 1.2 (inactive)
7 | CN(C)CCOC(=O)COc1ccc(Cl)cc1 | 0.9 (inactive)
8 | Cn1c(=O)[nH]c2ncn(C)c2c1=O | 1.1 (inactive)
9 | CC[N+](CC)(CC)CC(=O)Nc1c(C)cccc1C | 1.5 (active)
10 | NC(N)=NC(=O)c1nc(Cl)c(N2CCCCCC2)nc1N | 1.1 (inactive)
11 | CC(C)NCC(O)COc1ccc(CCOCC2CC2)cc1 (centres undefined) | 1.2 (inactive)
12 | COc1ccc(Cl)cc1C(=O)NCCc1ccc(S(=O)(=O)NC(=O)NC2CCCCC2)cc1 | 0.7 (active)
13 | Cc1cn([C@H]2C=C[C@@H](CO)O2)c(=O)[nH]c1=O | 1.2 (inactive)
14 | C[C@H]1O[C@@H](n2cc(F)c(=O)[nH]c2=O)[C@H](O)[C@@H]1O | 0.8 (inactive)
15 | O=C1NC(=O)C(c2ccccc2[N+](=O)[O-])=C1Nc1ccc(O)c(Cl)c1 | 1.4 (active)
16 | COc1cccc(OC)c1OCCNCC1COc2ccccc2O1 (centres undefined) | 1.3 (active)
17 | CC(=O)O[C@H]1C[C@@]2(C)[C@@H](C[C@@H](O)[C@H]3[C@@]4(C)CC[C@@H](O)[C@@H](C)[C@@H]4CC[C@@]32C)/C1=C(\CCC=C(C)C)C(=O)O | 1 (inactive)
18 | NCCCC(N)(C(=O)O)C(F)F (centres undefined) | 0.8 (inactive)
19 | CN(C)CCCc1cc(C(=O)Nc2ccc(-c3ccncc3)cc2)ccc1O | 1 (inactive)
20 | O=S(=O)(c1cccc2c(Cl)cccc12)N1CCCNCC1 | 1.1 (inactive)

Row | Structure (SMILES) | fold change permeability
21 | N=S(=O)(O)Cc1noc2ccccc12 | 1.9 (active)
22 | O=[N+]([O-])c1ccc2c(c1)S(=O)(=O)C=C2 | 2.1 (active)
23 | COc1cc2nc(N3CCN(C(=O)C4COc5ccccc5O4)CC3)nc(N)c2cc1OC (centres undefined) | 1.4 (active)
24 | CC1CNCCN1S(=O)(=O)c1cccc2cnccc12 (centres undefined) | 1.1 (inactive)
25 | O=C(O)CCc1ccc(NCc2cccc(Oc3ccccc3)c2)cc1 | 0.7 (active)
26 | O=C(O)C1CCNCC1 | 1.2 (inactive)
27 | OC[C@H]1O[C@H]([S-])[C@H](O)[C@@H](O)[C@@H]1O.[Au+] | 1.5 (active)
28 | O=C(/C=C/c1ccc(O)c(O)c1)OCCc1ccccc1 | 1 (inactive)
29 | O=C1N/C(=N/S(=O)(=O)c2cccc3ccccc23)S/C1=C\c1ccc(Br)cc1 | 1.3 (active)
30 | C[N+](C)(C)CCCCCC[N+](C)(C)C | 1 (inactive)
31 | CCCN[C@H]1CCc2nc(N)sc2C1 | 1.1 (inactive)
32 | N[C@@H](C(=O)N[C@@H]1C(=O)N2C(C(=O)O)=C(Cl)CS[C@H]12)c1ccccc1 | 0.9 (inactive)
33 | CCOC(=O)c1c(CSc2ccccc2)n(C)c2cc(Br)c(O)c(CN(C)C)c12 | 1.4 (active)
34 | Cc1[nH]c(=O)c(C#N)cc1-c1ccncc1 | 0.8 (inactive)
35 | CC(=O)c1ccc2c(c1)N(CCCN(C)C)c1ccccc1S2 | 1.6 (active)
36 | CN[C@H](CC(C)C)C(=O)N[C@H]1C(=O)N[C@@H](CC(N)=O)C(=O)N[C@H]2C(=O)N[C@H]3C(=O)N[C@H](C(=O)N[C@H](C(=O)O)c4cc(O)cc(O)c4-c4cc3ccc4O)[C@H](O)c3ccc(c(Cl)c3)Oc3cc2cc(c3O[C@@H]2O[C@H](CO)[C@@H](O)[C@H](O)[C@H]2O[C@H]2C[C@](C)(N)[C@H](O)[C@H](C)O2)Oc2ccc(cc2Cl)[C@H]1O | 1.6 (active)
37 | c1ccc2c(CC3=NCCN3)cccc2c1 | 0.9 (inactive)
38 | C[n+]1cccc(C(N)=O)c1 | 0.9 (inactive)
39 | CS(=O)(=O)c1ccc(C2=C(c3ccccc3)C(=O)OC2)cc1 | 0.8 (inactive)
